Shown are actives, neighbours in structure and some others; about 3.8% of the full set was active somewhere.
B2AR ag: activates human beta-2 adrenergic receptor causing internalization | P07550 | Am2.2-beta2AR cells, FAP receptor internalization, flow cytometry | response, % (no concentration beside the values) | 0.43% of 340,000 active | AID 504454;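 active = response above a set limit, near 3 SD of response in nonfluorescent compounds, cut at about 42% in these data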
Target sequence (P07550 whole entry, looked up): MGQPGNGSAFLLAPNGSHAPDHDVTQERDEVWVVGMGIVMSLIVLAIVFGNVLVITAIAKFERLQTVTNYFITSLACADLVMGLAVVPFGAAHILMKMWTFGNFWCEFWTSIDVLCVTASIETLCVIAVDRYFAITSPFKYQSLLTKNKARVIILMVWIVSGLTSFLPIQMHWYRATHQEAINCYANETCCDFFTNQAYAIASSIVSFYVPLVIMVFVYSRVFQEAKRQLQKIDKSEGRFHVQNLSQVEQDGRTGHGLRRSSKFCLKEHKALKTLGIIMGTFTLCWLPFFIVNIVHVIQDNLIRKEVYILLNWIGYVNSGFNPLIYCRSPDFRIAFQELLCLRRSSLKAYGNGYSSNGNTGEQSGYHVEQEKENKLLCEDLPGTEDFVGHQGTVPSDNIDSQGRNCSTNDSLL
PfHsp90 set2: growth inhibition of yeast expressing Plasmodium Hsp90 | S. cerevisiae expressing PfHsp90, BacTiter-Glo ATP, 48 h; yeast lacking PDR1 and PDR3 efflux regulators | inhibition, % at 9.4 µM | 0.32% of 310,000 active | AID 504621;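 active = every replicate shows inhibition above about 80%, whatever the replicate mean, limit read from the data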
TIM10 inh: inhibits growth of TIM10 yeast strain; inhibition, % at 10 µM; 1.4% of 330,000 active; S. cerevisiae TIM10 strain growth, BacTiter-Glo luminescence, 24 h; AID 463195;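 active = inhibition of 40% or more at the single tested concentration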;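 note: wild-type TIM10 isogenic control strain grown at permissive 25 °C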
tim10-1 inh: inhibits growth of tim10-1 mutant yeast; S. cerevisiae tim10-1 ts strain growth, BacTiter-Glo, 24 h; inhibition, % at 20 µM; 2.2% of 330,000 active; AID 463190;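 active = inhibition of at least 40%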;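 note: mutant grown at 25 °C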
tim23-1 inh: tim23-1 yeast growth inhibition; 1.3% of 330,000 active; S. cerevisiae tim23-1 growth, BacTiter-Glo luminescence, 24 h; inhibition, % at 20 µM;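 active = growth inhibition of the mutant yeast at or above 50%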;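 note: temperature-sensitive mutant grown at 25 °C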
tim23-1 conf: confirmation of tim23-1 mutant yeast growth inhibitors. shares compounds with tim23-1 inh. S. cerevisiae tim23-1 growth, BacTiter-Glo luminescence, 24 h. inhibition, % at 20 µM. 83% of 4,400 active. AID 463218;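 active = inhibition above about 39% in either of two replicate wells at 20 µM, limit read from the data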;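 note: temperature-sensitive tim23-1 mutant grown at 25 °C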
A number is an active result; i = inactive; nt = no result given.

SMILES	B2AR ag	PfHsp90 set2	TIM10 inh	tim10-1 inh	tim23-1 inh	tim23-1 conf
CCOC(=O)N1CCC(NC(=O)CCS(=O)(=O)c2ccc3c(c2)CCN3C(C)=O)CC1	i	i	i	i	i	nt
c1ccc(N=Nc2cn[nH]c2-c2ccco2)cc1	i	i	i	i	51	47
COc1ccc(S(=O)(=O)N2CCC(C(=O)NCCN3CCOCC3)CC2)cc1	i	i	i	i	i	nt
Cc1cc(C)n(C(C)CNC(=O)c2ccc3c(c2)OCO3)n1 (centres undefined)	i	i	i	i	i	nt
O=C(NNC(=S)Nc1ccc(C(=O)O)c(O)c1)c1ccncc1	i	nt	nt	nt	nt	nt
CCc1oc2ccccc2c1C(=O)c1cc(Br)c(O)c(Br)c1	i	i	i	i	56	i
COc1ccccc1NC(=O)c1cccc(NC(=O)c2ccco2)c1	i	i	i	i	57	45
O=C(CN(Cc1ccccc1)C(=O)CCl)c1cccc(Br)c1	i	i	i	i	57	45
CC(C)Oc1ccc(CNC(=O)CC(c2ccccc2)c2cc(Cl)ccc2O)cc1 (centres undefined)	i	i	i	i	i	nt
CC(=O)c1cccc(CN2CCC(C(=O)Nc3ccc(-c4cccc(C)c4)cc3)CC2)c1	i	i	i	i	i	nt
COc1ccc(OCc2nnc(SCC(=O)N3C(C)CCCC3C)o2)cc1 (centres undefined)	i	i	i	i	i	nt
Cc1nn(S(=O)(=O)c2ccc(F)cc2)c(C)c1S(=O)(=O)N1CCOCC1	i	i	i	i	i	nt
CCO[C@H]1OC(C(=O)N2CCOCC2)=C[C@@H](C)[C@@H]1CCCO	i	i	i	i	i	nt
CCCCCCSC1=C(C#N)C(c2ccccc2)CC(=O)N1 (centres undefined)	i	i	i	i	51	46
OCC1OC2C(NC(=S)N2c2ccccc2)C(O)C1O (centres undefined)	i	i	nt	nt	nt	nt
Cc1cccc(N=Nc2cnc(N)s2)c1	i	i	i	i	52	53
O=C(N/N=C/c1cc([N+](=O)[O-])ccc1O)c1cc(-c2ccccc2)nc2ccccc12	i	i	i	i	58	58
Cc1ccoc1C(=O)Nc1ccc2ccccc2c1	i	i	i	i	54	50
CCOC(=O)c1cc(S(=O)(=O)N2CCN(C3CCCCC3)CC2)cn1C	i	i	i	i	i	nt
COC(=O)c1ccc(NC(=O)CSc2nc(=O)n3cccc(C)c3n2)cc1	i	nt	i	i	72	53
COC(=O)[C@@]1(C)[C@H]2C(=O)N(Cc3ccccc3)C(=O)[C@H]2[C@H]2CN=C(SCc3ccc(Cl)cc3)N21	i	i	i	i	51	i
CCOc1cc(/C=C2\COc3ccccc3C2=O)ccc1OCC(=O)N(C)C	i	i	i	i	54	53
Cc1[nH]c2ccccc2c1C(=O)/C=C/c1ccccc1	i	i	i	i	64	56
COc1ccc(N2CCN(c3ccc(NC(=O)NN)cc3)CC2)cc1	i	i	i	i	i	nt
CCC(=O)Nc1ccc(C(=O)Cn2ncc(Cl)c(Cl)c2=O)cc1	i	i	i	i	i	nt
SMILES	B2AR ag	PfHsp90 set2	TIM10 inh	tim10-1 inh	tim23-1 inh	tim23-1 conf
CC[C@]12c3[nH]c4ccc(OC)cc4c3CCN1C(=O)C(CC(=O)NCCCn1ccnc1)C[C@@H]2C(=O)N1CCN(C(=O)c2ccco2)CC1 (some centres undefined)	i	i	i	i	i	nt
N#C/C(=C/c1ccc(O)c(O)c1)C(=O)NCc1ccc(Cl)cc1	i	i	i	i	i	nt
COc1cc(C(=O)Nc2ccc(Cl)c([N+](=O)[O-])c2)cc(OC)c1OC	i	i	i	i	i	nt
COc1ccc(-c2nc3ccccc3[nH]2)cc1	i	i	i	i	63	57
C=CCNC1=C(Cl)C(=O)c2ccccc2C1=O	i	i	i	i	54	44
COc1ccc(C(=S)N2CCN(c3ccccc3C)CC2)cc1	i	i	i	i	51	40
CN(CC(=O)Nc1cccc(F)c1)CC(=O)NC(c1ccccc1)c1ccccc1	i	i	i	i	i	nt
Cc1ccc(C(=O)NC(=S)NCC(=O)c2ccccc2)cc1	i	i	i	i	i	nt
O=C(N/N=C/c1ccccc1)c1c(O)c2ccccc2[nH]c1=O	i	i	i	i	73	i
COC(=O)C1=NN(c2ccc(C)cc2)C2(S1)SC(C(C)=O)=C(C)N2c1ccccc1 (centres undefined)	i	nt	i	i	51	40
O=C(COC(=O)c1ccc2ncsc2c1)Nc1cc(Cl)ccc1F	i	i	i	i	56	41
Cc1ccc(OCC(=O)NCCNC(=O)c2cnccn2)cc1C	i	i	i	i	i	nt
O=C(NC1CC2CCCC(C1)N2C(=O)Nc1ccccc1F)C1CC1 (centres undefined)	i	i	i	i	i	nt
O=C(Nc1cccc(-c2nn[nH]n2)c1)c1cccs1	i	i	i	i	i	nt
COc1cc(C)c(CN2CCN(C(C)C(=O)NC(C)c3ccccc3)CC2)cc1OC (centres undefined)	i	i	i	i	i	nt
O=C(COC(=O)/C=C/c1ccccc1[N+](=O)[O-])NNC(=O)c1ccc(F)cc1	i	i	i	i	i	nt
O=C(NC(=S)Nc1ccccc1N1CCOCC1)c1ccc(Br)cc1	i	i	i	i	55	54
CN1c2ccccc2C(=O)C(=C2SCCCS2)S1(=O)=O	i	i	i	i	53	54
C=C1[C@H]2O[C@H]2[C@@H](OC(C)=O)[C@@]2(C)[C@@H](OC(C)=O)C[C@@H](OC(C)=O)[C@@](C)(O)[C@@H]2[C@@H](OC(C)=O)[C@@]2(O)[C@@H](C)C(=O)O[C@H]2[C@H]1Cl	i	i	nt	nt	nt	nt
CCOc1ccc(-c2cccc(NC(=O)c3ccco3)c2)nn1	i	i	i	i	54	i
CCOc1ccc2nc(N/C(N)=N/C(=S)Nc3cccc(C)c3)nc(C)c2c1	i	i	i	i	i	nt
CC(C)(C)C(=O)Nc1ccc(/C=C/C(=O)c2ccco2)cc1	i	i	i	i	51	45
NC(=S)Nc1cccc2cccnc12	i	i	i	i	i	nt
Cc1cccc(NC(=O)CCCCCN2C(=O)[C@@H]3Cc4ccccc4CN3C2=O)c1	i	i	i	i	i	nt
COc1ccc(CC(=O)N[C@@H]2c3cc(OC)c(OC)cc3C[C@H]2O)cc1	i	i	i	i	i	nt
SMILES	B2AR ag	PfHsp90 set2	TIM10 inh	tim10-1 inh	tim23-1 inh	tim23-1 conf
C[C@H]1C(c2ccc(F)cc2)=NN(c2ccccc2)[C@@H]1CO	i	i	i	i	51	i
FC(F)(F)c1ccccc1/C=N/n1c(COc2ccccc2)n[nH]c1=S	i	i	i	i	50	i
COc1ccccc1N1CCN(C(=O)c2cc3ccccc3[nH]2)CC1	i	i	i	i	52	48
CCCCCc1ccc(OCCCC[n+]2ccc(C)cc2)c(CCCCC)c1	i	i	i	i	53	i
COc1ccc(-c2cccc(NC(=O)c3cccs3)c2)nn1	i	nt	i	i	62	56
CN(C)NC(=S)Nc1cccc(C(F)(F)F)c1	i	i	i	i	i	nt
CCN(CC)C(=O)c1ccc(S(=O)(=O)c2ccccc2)cc1	i	i	i	i	i	nt
c1ccc(-c2nc3ccccc3[nH]2)cc1	i	i	i	i	50	46
CCc1ccccc1Nc1nc(N)nc(COC(=O)CCC(=O)c2ccc(F)cc2)n1	i	i	i	i	i	nt

High-throughput results deposited in PubChem by several laboratories.
